# D2 ag-1 – HTS Assay for Allosteric Agonists of the Human D2 Dopamine Receptor: Primary Screen for Agonists; actives 0.53% (n = 340,000); activation, % at 2 µM; HEK293 T-REx D2 cells, calcium flux agonist mode;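 active means activation over 3 SD above normal in the single-dose calcium agonist read, cut at about 30% in these data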; further: 0% is about no effect
# Target sequence (P14416 whole entry, looked up): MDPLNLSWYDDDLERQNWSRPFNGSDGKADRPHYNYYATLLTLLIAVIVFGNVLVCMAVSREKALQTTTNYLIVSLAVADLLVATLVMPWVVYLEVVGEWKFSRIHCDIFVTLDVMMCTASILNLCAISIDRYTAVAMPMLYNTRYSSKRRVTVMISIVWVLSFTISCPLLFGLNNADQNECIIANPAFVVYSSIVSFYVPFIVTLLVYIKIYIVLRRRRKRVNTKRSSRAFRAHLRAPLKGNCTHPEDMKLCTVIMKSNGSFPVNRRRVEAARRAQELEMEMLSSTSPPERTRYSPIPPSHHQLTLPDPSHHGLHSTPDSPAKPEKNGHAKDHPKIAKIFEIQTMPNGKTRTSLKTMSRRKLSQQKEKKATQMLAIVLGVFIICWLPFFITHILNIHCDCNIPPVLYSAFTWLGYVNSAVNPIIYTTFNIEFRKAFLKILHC
#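 Tetracycline-induced HEK293 Trex cells with D2 receptor force-coupled to calcium signaling, plated overnight at 30 C and loaded with no-wash calcium dye. Calcium flux read kinetically for 180 s after compound addition; responses flag agonists.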
# D2 ag-2 – Beta-Arrestin HTS for Positive Allosteric Modulators of the Human D2 Dopamine Receptor: Agonists; D(2) dopamine receptor (Homo sapiens), P14416; DiscoveRx PathHunter D2 beta-arrestin, luminescence, 90 min; 100% = 57 uM dopamine signal; activation, % (no concentration beside the values); actives 0.084% (n = 360,000); AID 624465, 2012; in the data active means activation above about 40%
#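 DiscoveRx PathHunter D2 beta-arrestin cells (2,100/well) attached overnight, then compound-stimulated 90 min at 37 C in HBSS/10 mM HEPES/0.1% Tween-20 buffer; beta-galactosidase complementation read by luminescence after 1 h at ambient temperature. Dopamine 57 uM final (EC100) as control.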
# D2 PAM-1 – HTS Assay for Positive Allosteric Modulators of the Human D2 Dopamine Receptor: Primary Screen for Potentiators; D(2) dopamine receptor (Homo sapiens), P14416; HEK293 T-REx D2, calcium flux, EC20 dopamine potentiation; potentiation, % at 10 µM; actives 0.34% (n = 340,000); AID 485347, 2010;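 active means potentiation over 3 SD above the plate norm, cut at about 30% in these data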; further: 0% is about no effect
#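 Primary screen. Calcium kinetics in induced HEK293 T-REx D2 cells: compound pre-addition 180 s, EC20 dopamine, 180 s more.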
# D2 antag – HTS Assay for Allosteric Antagonists of the Human D2 Dopamine Receptor: Primary Screen for Antagonists. D(2) dopamine receptor (Homo sapiens), P14416. HEK293 TREx D2 cells, calcium flux, dopamine EC80. inhibition, % at 10 µM. actives 2% (n = 340,000); in the data active means inhibition above about 30%; inactive means below that, where a call was filed; further: 0% is about no effect
#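 Inhibition of EC80 dopamine-driven calcium flux, recorded kinetically, defines activity here; cells are a tetracycline-induced HEK293 T-REx line expressing force-coupled D2.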
# D2 PAM-2 – Beta-Arrestin HTS for Positive Allosteric Modulators of the Human D2 Dopamine Receptor: Potentiators; D(2) dopamine receptor (Homo sapiens), P14416; DiscoveRx D2 beta-arrestin cells, luminescence, 90 min; 100% = 57 uM dopamine signal; potentiation, % (no concentration beside the values); actives 0.23% (n = 360,000); in the data active means potentiation above about 50%
#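 PathHunter D2 cells, attached overnight at 37 deg C, received compound in DMSO plus dopamine at EC20 (50 nM final) for 90 min at 37 deg C. Beta-arrestin recruitment was read as luminescence after 1 h with detection reagent at ambient temperature.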
# Active calls of the source: *; / = no result shown. An excerpt weighted towards active compounds, which were near 2.4% of everything screened.
SMILES,D2 ag-1,D2 ag-2,D2 PAM-1,D2 antag,D2 PAM-2
COc1ccc(C(C)(C)C)cc1NC(=O)CCc1c(C)noc1C,-1,-4,9,63*,-5
Cc1ccc2c(c1)N(CC(=O)NCCc1c[nH]c3ccccc13)C(=O)CO2,1,-1,60*,12,-2
COC(=O)c1sccc1S(=O)(=O)N(CC(=O)NCc1ccc(C)cc1)c1ccc(C)cc1,0,/,10,/,/
COC(=O)c1c(Oc2ccc(Br)cc2)nnc(-c2ccccc2)c1-c1ccccc1,7,/,-1,/,/
CC(C)N1CCc2c(sc(NC(=O)CCc3ccccc3)c2C(N)=O)C1,-1,-1,25,10,-4
Cc1ccc2oc(=O)c3cc(C(=O)Nc4ccccc4C(N)=O)sc3c2c1,1,/,-3,/,/
CCC(=O)N1CCc2cc(S(=O)(=O)CCC(=O)Nc3ccc(OC)cc3)ccc21,1,-3,8,8,-5
Cc1ccc(NC(=O)c2ccc3nc(Cc4ccccc4)oc3c2)cc1F,0,/,7,/,/
COc1ccc2[nH]c(C(=O)NCCc3ccccc3)cc2c1,0,-3,-8,16,0
CC(C)CN(C(=O)Cn1nnc(-c2ccc(Cl)cc2)n1)C1CCS(=O)(=O)C1 (stereo not given),/,-5,/,/,-16
Cc1ccccc1NC(=O)Cc1nc(COC(=O)CCc2ccccc2)cs1,-1,-2,4,15,0
Cc1cccc(S(=O)(=O)c2cn(Cc3ccccc3)c3cc(N4CCCCC4)c(F)cc3c2=O)c1,1,/,-9,/,/
O=C1/C(=C\c2ccco2)SC(=S)N1c1ccccc1,-1,3,0,47*,-6
Cn1c(=O)c2c(SCC(=O)N3CCCc4ccccc43)nc(C3CC3)nc2n(C)c1=O,1,-5,25,35*,-4
O=C(C[n+]1ccccc1)N/N=C/c1cc(Br)ccc1F,0,-5,-19,-7,-33
Nc1ncnc2sc3c(c12)CCNC3,1,-6,24,4,-16
O=c1[nH]c(C2CCN(S(=O)(=O)c3ccccc3C(F)(F)F)CC2)nc2c1nnn2Cc1cccc(F)c1,0,5,5,43*,-1
COc1ccc(CCNC(=O)CN2C(=O)c3ccccc3S2(=O)=O)cc1,0,-1,2,34*,-5
Cc1cc2oc(C(=O)Nc3nonc3C)c(C)c2cc1Cl,0,-1,34*,12,-7
COc1ccc(C(=O)c2ncc(C(F)(F)F)cc2Cl)cc1,0,2,7,-10,-7
COCCn1c(-c2ccccc2)nc(=S)c2c1CC(C)(C)OC2,1,-2,37*,11,29
O=C1CCC(=O)N1CCC(c1ccc(F)cc1)c1ccco1 (stereo not given),2,-1,9,17,-17
Cc1ccccc1NC(=O)CSc1nnc(COc2ccc(Cl)cc2)o1,-1,/,2,/,/
CCCCC1=CC2=C(c3ccco3)C(=O)C(C)(OC(=O)c3ccc(OC)cc3)C(=O)C2=CN1Cc1ccc2c(c1)OCO2 (stereo not given),0,0,0,33*,-16
Cc1ccc(NC(=O)C(C)[n+]2ccccc2)cc1[N+](=O)[O-] (stereo not given),0,-3,-18,60*,-19
SMILES,D2 ag-1,D2 ag-2,D2 PAM-1,D2 antag,D2 PAM-2
CC(=O)N1c2ccc(S(=O)(=O)N(C)CC(=O)NCc3ccccc3)cc2CC1C (stereo not given),0,-9,9,1,-12
CN(C)CCOC(c1ccccc1)c1ccccc1,2,-6,-12,-13,-11
COC(=O)[C@]12C(=O)NC[C@H](CN1c1ccc(C(F)(F)F)cc1)N2C,/,-1,/,/,-17
CSc1ccc(OC2(C)CCN(Cc3cc4ccccc4o3)C2)cc1 (stereo not given),/,-2,/,/,-18
COc1ccc2noc3c2c1C(=O)c1ccccc1-3,/,9,/,/,12
CNC(=O)CSc1nnnn1-c1cc(C)ccc1C,-1,-4,46*,4,-13
O=C1CCCc2c1[nH]c1ccc(CN3CCCCC3)cc21,0,-1,-20,51*,-16
